Compounds with a hit are over-represented: about 7.4% of the library has one in this group of screens.
Luciferase inh: blocks purified firefly luciferase enzyme activity; hit rate 2.5% among 76,000; Potency, µM (doses to about 115 µM), most hits filed as inhibitors; purified P. pyralis luciferase, luminescence, biochemical; note: nearly all actives have a fitted effect of over 65% in size
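Luminescence read by CCD imaging after purified firefly luciferase (10nM final) was added to substrate buffer holding 10uM D-luciferin and 10uM ATP, pH 7.5, pre-dosed with compound.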
SNCA expr inh: SNCA gene expression inhibition; Potency, µM (doses to about 57.2 µM), for the others: at the top dose activity change, negative = inhibition, hits mostly inhibitors; AID 1671194; hit rate 0.17% among 140,000; HEK-293 SNCA-luciferase knock-in, luminescence, 24 h;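 note: plate controls were DMSO cells for no effect and cell-free wells for full effect; nearly all actives have a fitted effect of over 45% in size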
NIH3T3 tox: NIH 3T3 cell cytotoxicity; hit rate 4.3% among 94,000; Potency, µM (series often up to 96.7 µM), for inactives: top-dose activity change, negative = cytotoxicity, actives largely listed as inhibitors; NIH 3T3 viability, CellTiter-Glo ATP luminescence, 48-72 h; note: nearly all actives have a fitted effect of over 55% in size
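Cytotoxicity was measured by CellTiter-Glo ATP luminescence after 48 or 72 h compound exposure at 37 °C. Mouse NIH 3T3 fibroblasts were seeded at 400 cells/well and dosed by 23 nL pin transfer.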
hNpr1 antagonist: blocks ANP-stimulated signaling of human Npr1 receptor; P16066; HEK293 hNpr1 GloSensor cGMP, ANP-stimulated luminescence; Potency, µM (top dose mostly 46.3 µM), for the others: at the top dose activity change, negative = inhibition, most hits filed as inhibitors; hit rate 1.6% among 76,000; calls by dose curve; note: nearly all actives have a fitted effect of over 60% in size
Target sequence (P16066 whole entry, looked up): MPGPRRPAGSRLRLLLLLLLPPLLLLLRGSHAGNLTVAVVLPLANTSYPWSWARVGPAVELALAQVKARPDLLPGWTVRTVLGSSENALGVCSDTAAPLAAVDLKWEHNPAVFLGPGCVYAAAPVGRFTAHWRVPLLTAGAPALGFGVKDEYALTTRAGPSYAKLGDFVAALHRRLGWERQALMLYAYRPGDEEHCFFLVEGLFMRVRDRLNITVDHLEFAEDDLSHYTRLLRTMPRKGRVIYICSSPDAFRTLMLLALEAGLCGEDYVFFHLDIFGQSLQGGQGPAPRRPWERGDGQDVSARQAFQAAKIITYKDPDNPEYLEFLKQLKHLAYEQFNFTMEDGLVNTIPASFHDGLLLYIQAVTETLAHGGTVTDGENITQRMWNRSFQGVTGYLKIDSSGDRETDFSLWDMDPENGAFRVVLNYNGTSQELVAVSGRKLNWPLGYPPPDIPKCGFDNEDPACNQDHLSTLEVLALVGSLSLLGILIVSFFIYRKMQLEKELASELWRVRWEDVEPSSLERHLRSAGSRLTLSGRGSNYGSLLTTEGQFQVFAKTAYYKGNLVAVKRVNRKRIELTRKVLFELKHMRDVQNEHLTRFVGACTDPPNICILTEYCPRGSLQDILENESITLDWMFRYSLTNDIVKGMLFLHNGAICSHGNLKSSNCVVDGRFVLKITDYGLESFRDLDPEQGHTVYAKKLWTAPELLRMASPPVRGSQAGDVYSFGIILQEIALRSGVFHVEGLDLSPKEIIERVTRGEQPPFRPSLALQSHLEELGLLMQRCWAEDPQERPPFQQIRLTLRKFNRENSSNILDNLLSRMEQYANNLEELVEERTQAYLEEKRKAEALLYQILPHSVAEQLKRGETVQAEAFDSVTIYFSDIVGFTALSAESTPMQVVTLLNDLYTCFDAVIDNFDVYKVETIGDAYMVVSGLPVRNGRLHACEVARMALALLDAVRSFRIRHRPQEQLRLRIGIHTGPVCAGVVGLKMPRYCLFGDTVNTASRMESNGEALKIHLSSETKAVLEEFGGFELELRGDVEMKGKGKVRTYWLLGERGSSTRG
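Compound pre-incubated 30 min at room temperature on GloSensor-loaded HEK293 cells stably carrying hNpr1 and the pGS-40F cGMP biosensor. Stimulation uses hNppA at 0.1 nM final; luminescence is taken at baseline and 20 min post-agonist.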
HEK293 viab: reduces viability of HEK-293 SNCA reporter cells; AID 1671193; hit rate 0.12% among 150,000; HEK-293-SNCA-luc viability, GF-AFC fluorescence, 24 h; Potency, µM (titrated, usually from 57.1 µM), inactives show top-dose activity change, negative = cytotoxicity, most hits filed as cytotoxic;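 note: 0% = DMSO-treated cells and -100% = medium-only wells without cells; nearly all actives have a fitted effect of over 30% in size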
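Cytotoxicity counterscreen: after 24 h compound treatment of genome-edited SNCA-luciferase HEK-293 cells, live-cell protease substrate GF-AFC read by fluorescence after 30 min; activity scaled between DMSO (0%) and medium-only (-100%), curves Hill-fitted.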
HEK cytotox: HEK 293 cell cytotoxicity; AID 1345083; hit rate 6.6% among 94,000; HEK 293 viability, ATP luminescence (CellTiter-Glo), 48-72 h; Potency, µM (series often up to 115 µM), for inactives: at the top dose activity change, negative = cytotoxicity, usual class: inhibitors; note: nearly all actives have a fitted effect of over 60% in size
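Cells seeded first (HEK 293, 250 cells/well), then compound added by pintool. Incubation ran 48 or 72 hr at 37 degree Celsius. CellTiter-Glo was added and luminescence imaged after 10 min at room temperature.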
Numbers without * were called inactive; i = inactive; ? = inconclusive; . = not tested or not shown; [ ] = dose if it differs, or a comment. Unless noted, calls come from the whole dose curve; as a rule, active = well fitted curve in the direction sought with a large enough effect; inconclusive = small, poorly fitted or top-dose-only effect, or another doubt; inactive = no such curve, though single readings can be large; an effect the other way counts as inactive or inconclusive. Unless noted, % is set by controls: 0 for no effect and ±100 for the full control effect; potency is the fitted concentration of half-maximal effect.

SMILES | Luciferase inh | SNCA expr inh | NIH3T3 tox | hNpr1 antagonist | HEK293 viab | HEK cytotox
COC[C@@H]1CN(Cc2cnn(C)c2C)C[C@H]1c1ccncc1 | i | 12% | i | 2% | 1% | i
O=[S+]([O-])(c1ccc(C(F)(F)F)cc1)N1CCC2(CC1)CC(c1cccc(C(F)(F)F)c1)=NO2 | . | . | -15% | . | . | ?
Cc1ccc(C(=O)NC2CCN(c3nccc(Nc4ccccc4F)n3)CC2)cc1 | . | -5% | ? | . | -1%[12.5 µM] | 22µM*
COc1ncccc1-c1cc2c(ccn2Cc2ccncc2)c(N2CCOCC2)n1 | i | 5%[87.6 µM] | ? | -9%[70.6 µM] | -6%[87.6 µM] | -30%[172 µM]
CC1(C)Cc2c(cnn2-c2ccc(F)cc2)C(NC(=O)c2cc(C3CC3)[nH]n2)C1 (stereo not given) | i | -10% | ? | -15% | -8% | 79µM*
COc1ccc(C(=O)N2CCC3(CC2)N=C(c2ccccc2)NO3)cc1OC | i | -6% | i | 1% | 10% | 7%
CCOc1ccc(C(=O)N2CCCC3(C2)Nc2cccnc2NC3=NC2CCCC2)cc1 (stereo not given) | i | -24% | ? | -8% | ? | ?
CC(=O)NC1CC2(CCN(C(=O)C3CCN(C)CC3)CC2)c2ccccc21 (stereo not given) | . | 25% | 35µM* | . | -25% | 45µM*
CC(C)C[C@@H]1N[C@H](C(=O)NC2CCCC2)Cc2cn(CC3CC3)c3cccc1c23 | i | ? | 35µM* | 4%[70.6 µM] | -26%[87.6 µM] | 45µM*
O=C(NCc1ccccc1)C1CCN(c2cc(C(F)(F)F)ncn2)CC1 | i | ? | ? | ? | 4% | ?
Cn1ncc2c(C(=O)NCC3CC3)cc(-c3ccsc3)nc21 | . | -16%[87.6 µM] | 89µM* | . | -12%[87.6 µM] | ?
O=C(Cc1ccccc1Cl)N[C@H]1CCOC[C@H]1C1CCOCC1 | i | 3% | 5% | 3% | 2% | -4%
O=C(C1CC1)N1CC2(CCCN2Cc2cccnc2)Cc2ccccc21 (stereo not given) | . | -21% | -5% | . | -7% | -26%
O=C(Nc1cccc(C(F)(F)F)c1)N[C@H]1CO[C@H]2[C@@H]1OC[C@@H]2n1nnnc1-c1ccc2c(c1)OCO2 | i | ? | 32µM* | ? | -12% | 40µM*
NCc1cccc(-c2cc(C(F)(F)F)ccc2Cl)c1 | . | -4% | ? | . | -14% | 71µM*
COc1cccc(-c2ccc(C(=O)N3CCC(N[S+](=O)([O-])c4c(C)noc4C)CC3)cc2)c1 | . | 40% | ? | . | 9%[12.5 µM] | 22µM*
Cc1nn(-c2ccc(C(C)C)cc2)c(C)c1[C@@H]1C=C[C@@H](NC(=O)NCc2ccccc2)C1 | ? | ? | 25µM* | 7.1µM* | ? | 25µM*
Cc1nc(-c2ccc(Cl)cc2)n(CC(=O)Nc2cccc(C(F)(F)F)c2)c(=O)c1CCO | i | ? | ? | -1% | -25% | 40µM*
COCCC1(NS(=O)(=O)c2ccccc2)CCN(S(C)(=O)=O)CC1 | i | 1% | 4% | 4% | 0% | 0%
COc1ccc(NC(=O)c2nc3sccn3c2-c2ccc(C)cc2)cc1 | . | 3% | -34% | . | ? | -30%
O=C(c1n[nH]c2c1CCC2)N1CCC(c2nccn2Cc2ccccn2)CC1 | i | -16% | -3% | 3% | 1% | -22%
Cc1ccc(CNC(=O)N2C[C@@H](Oc3ccccc3)C[C@@H]2C(=O)N2CCOCC2)cc1 | i | -15% | -16% | 4% | -7% | -19%
O=C(Nc1cc(-c2ccncc2)nn1-c1ccccc1)c1cccc(Br)c1 | . | -29% | 32µM* | . | -12% | ?
COc1ccc(-n2nc(C)c([C@H]3C=C[C@@H](OC(=O)Nc4ccc(Br)cc4)C3)c2C)cc1 | 35µM* | 36% | ? | 11µM* | -25% | ?
